This note sets out measurements from PubChem BioAssay (NCATS).

Experiment [1] in a line: Primary fluorescence-based thiol-reactive (MSTI) qHTS assay for identification of artifact compounds. (AID 1845221). Also: nearly all actives have a fitted effect of over 65% in size. Also: potency is read from the fitted curve at half-maximal effect. A digest of the protocol: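 Probe: MSTI 4 uM, PBS pH 7.4, 2% DMSO. Incubation 1 h, RT, light-protected. Readout fluorescence 525/598 nm.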
Experiment [2] concerns Nanoluciferase (engineered Oplophorus gracilirostris luciferase). Kind of experiment: Primary Nanoluciferase (NLuc) qHTS assay for identification of artifact compounds. (AID 1845222).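 Also: NLuc secreted into diluted conditioned medium of S16 cells.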 The method in brief:
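S16 cell supernatant NLuc, 1:55; cpds qHTS; 15 min RT dark; Nano-Glo substrate 1:100, 5 min; luminescence; Hill fit of % inhibition.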

A short description of experiment [3]: Primary redox qHTS assay for identification of artifact compounds. (AID 1845223). The method in brief:
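Redox-cycling detection via DTT (250 uM final) oxidation coupled to Amplex Red (25 uM)/HRP (250 mU/mL) in HBSS. 15 min preincubation plus 30 min after DTT, room temperature. Ex/Em 525/598 nm; 4-parameter Hill fit against DMSO and 10 uM DA3003.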

The nature of experiment [4]: Quantitative High-Throughput drug screen in 47 multiple myeloma cell lines against the NCATS MIPE library collection: AMO1_DSMZ cell viability assay (AID 1918927; also: potency is read from the fitted curve at half-maximal effect; nearly all actives have a fitted effect of over 30% in size). The method in brief:
(§1)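 CellTiter-Glo luminescence (ATP) after 48 h compound exposure, 37C/5% CO2; 500 cells/well; MIPE 4.0 approved/investigational drugs pinned in; DMSO = 100%, media only = 0% viability.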

Experiment [5] is described as follows: Quantitative High-Throughput drug screen in 47 multiple myeloma cell lines against the NCATS MIPE library collection: ARP1_JJKsccF8 cell viability assay (AID 1918928; also: potency is read from the fitted curve at half-maximal effect; nearly all actives have a fitted effect of over 40% in size). A digest of the protocol:
(§2)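 Cell viability inhibition in this qHTS is measured via ATP content (CellTiter-Glo) after 48 h drug exposure at 37 °C. Wells hold 500 cells; DMSO-treated wells define 100% and medium-only wells 0%.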

Experiment [6] in a line: Quantitative High-Throughput drug screen in 47 multiple myeloma cell lines against the NCATS MIPE library collection: ARD_JJKsccE7 cell viability assay (AID 1918929; also: potency is read from the fitted curve at half-maximal effect). The method in brief: as §1
Experiment [7] can be described thus: Quantitative High-Throughput drug screen in 47 multiple myeloma cell lines against the NCATS MIPE library collection: Karpas620_DSMZ cell viability assay (AID 1918959). Also: potency is read from the fitted curve at half-maximal effect; nearly all actives have a fitted effect of over 30% in size. A digest of the protocol: (§3)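 Steps: seed 500 cells per well; pin-transfer MIPE 4.0 library; incubate 48 h at 37C, 5% CO2, humidified; add CellTiter-Glo, 5 min room temperature; read luminescence.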

Experiment [8] is described as follows: Quantitative High-Throughput drug screen in 47 multiple myeloma cell lines against the NCATS MIPE library collection: KMM1_JCRB cell viability assay (AID 1918960). Also: potency is read from the fitted curve at half-maximal effect; nearly all actives have a fitted effect of over 30% in size. A digest of the protocol: as §2
A short description of experiment [9]: Quantitative High-Throughput drug screen in 47 multiple myeloma cell lines against the NCATS MIPE library collection: JIM3_ECACC cell viability assay (AID 1918963; also: nearly all actives have a fitted effect of over 35% in size; also: potency is read from the fitted curve at half-maximal effect). The method in brief: as §3
The nature of experiment [10]: Quantitative High-Throughput drug screen in 47 multiple myeloma cell lines against the NCATS MIPE library collection: INA6_PLB cell viability assay (AID 1918965; also: potency is read from the fitted curve at half-maximal effect; nearly all actives have a fitted effect of over 55% in size). A digest of the protocol:
as §1

Experiment [11] in a line: Quantitative High-Throughput drug screen in 47 multiple myeloma cell lines against the NCATS MIPE library collection: JJN3_DSMZ cell viability assay (AID 1918966; also: potency is read from the fitted curve at half-maximal effect; nearly all actives have a fitted effect of over 50% in size). The method in brief: as §1
Experiment [12] can be described thus: Quantitative High-Throughput drug screen in 47 multiple myeloma cell lines against the NCATS MIPE library collection: FR4_PLB cell viability assay (AID 1918924; also: potency is read from the fitted curve at half-maximal effect; nearly all actives have a fitted effect of over 35% in size). A digest of the protocol: as §3
Experiment [13] in a line: Quantitative High-Throughput drug screen in 47 multiple myeloma cell lines against the NCATS MIPE library collection: Delta47_JCRB cell viability assay (AID 1918925; also: potency is read from the fitted curve at half-maximal effect; nearly all actives have a fitted effect of over 45% in size). The method in brief: as §1
Experiment [14] in a line: Quantitative High-Throughput drug screen in 47 multiple myeloma cell lines against the NCATS MIPE library collection: EJM_DSMZ cell viability assay (AID 1918926; also: potency is read from the fitted curve at half-maximal effect; nearly all actives have a fitted effect of over 30% in size). The method in brief:
as §1

A short description of experiment [15]: Quantitative High-Throughput drug screen in 47 multiple myeloma cell lines against the NCATS MIPE library collection: H1112_PLB cell viability assay (AID 1918967). The method in brief:
as §1

Experiment [16] is described as follows: Quantitative High-Throughput drug screen in 47 multiple myeloma cell lines against the NCATS MIPE library collection: Karpas25_ECACC cell viability assay (AID 1918968; also: potency is read from the fitted curve at half-maximal effect; nearly all actives have a fitted effect of over 35% in size). The method in brief:
as §1

Experiment [17] can be described thus: Quantitative High-Throughput drug screen in 47 multiple myeloma cell lines against the NCATS MIPE library collection: KMS27_JCRB cell viability assay (AID 1918970). A digest of the protocol:
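ATP-based viability (CellTiter-Glo luminescence) is measured in cells treated 48 h with approved and investigational drugs at 37 °C. Controls are DMSO-only wells for full viability and media-only wells for none.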

Experiment [18] is described as follows: Quantitative High-Throughput drug screen in 47 multiple myeloma cell lines against the NCATS MIPE library collection: KHM11_PLB cell viability assay (AID 1918962). Also: potency is read from the fitted curve at half-maximal effect; nearly all actives have a fitted effect of over 35% in size. The method in brief:
as §3

Experiment [19] in a line: Quantitative High-Throughput drug screen in 47 multiple myeloma cell lines against the NCATS MIPE library collection: JIM1_ECACC cell viability assay (AID 1918964; also: potency is read from the fitted curve at half-maximal effect). The method in brief: as §1
Experiment [20] is described as follows: Quantitative High-Throughput drug screen in 47 multiple myeloma cell lines against the NCATS MIPE library collection: Karpas417_ECACC cell viability assay (AID 1918961). Also: potency is read from the fitted curve at half-maximal effect. Particulars: Karpas417 myeloma viability, CellTiter-Glo ATP luminescence, 48 h; viability (% of DMSO): at 45.8 µM (top of the series). A digest of the protocol:
as §1

Records with an inconclusive call do not appear. Calls of active or inactive are those of the source. Calls follow the shape of the dose curve; as a rule, active = well fitted curve in the direction sought with a large enough effect; inconclusive = small, poorly fitted or top-dose-only effect, or another doubt; inactive = no such curve, though single readings can be large; an effect the other way counts as inactive or inconclusive.

`CCOc1ccc(Nc2nc(-c3c(C)nc4ccccn34)cs2)cc1`: the Potency was 2.67 µM (active) in [1]; 0.001 µM (active) in experiment [4]; 0.003 µM (active) in experiment [5]; 0.001 µM (active) in experiment [6]; 0.0015 µM (active) in experiment [7]; 0.001 µM (active) in experiment [8]. In addition, the Potency in experiment [10] was 0.0026 µM (active); in experiment [11], 5.26 µM (active). For the same compound, the Potency result in experiment [2] and in experiment [9] was “inactive” each time. Further, in experiment [3], the compound was classed as inactive.
Consider `Cc1nc(N)sc1-c1ccnc(Nc2ccc(N3CCOCC3)cc2)n1`, for which the Potency result in [2] is “inactive”. In addition, the compound was called inactive in [3]. The Potency in experiment [12] was 14.8 µM (active); in experiment [13] it was 10.5 µM (active); in experiment [14], 18.7 µM (active); in experiment [4] it was 2.64 µM (active); in experiment [5], 8.33 µM (active); in experiment [6], 5.26 µM (active). Further, the Potency in [7] is 20.9 µM (active); in [8], 4.69 µM (active); in experiment [9], 14.8 µM (active); in experiment [10], 1.48 µM (active); in experiment [11], 11.8 µM (active); in [15], 16.6 µM (active). In addition, the Potency in [16] was 5.9 µM (active); in experiment [17], 6.62 µM (active).
Turning to `CC1(C)CCC(CN2CCN(c3ccc(C(=O)NS(=O)(=O)c4ccc(NCC5CCOCC5)c([N+](=O)[O-])c4)c(Oc4cnc5[nH]ccc5c4)c3)CC2)=C(c2ccc(Cl)cc2)C1`, the Potency result in experiment [1], in [2] and in experiment [9] was “inactive” in each case. Also, the compound was called inactive in [3]. In addition, the Potency in [12] is 20.9 µM (active); in [14] it was 20.9 µM (active); in [4], 9.35 µM (active); in experiment [5] it was 23.5 µM (active); in experiment [7] it was 0.332 µM (active); in experiment [8], 8.33 µM (active). Moreover, the Potency in [15] was 0.264 µM (active); in [17], 0.118 µM (active).
For `COc1cc2ncnc(Nc3ccc(F)c(Cl)c3)c2cc1OCCCN1CCOCC1`, the Potency result in [1] and in experiment [2] was “inactive” each time. For the same compound, the call in [3] was inactive. In addition, the Potency in [12] was 19.1 µM (active); in experiment [13], 5.4 µM (active); in experiment [14], 6.05 µM (active); in experiment [4], 4.81 µM (active); in experiment [5] it was 48.1 µM (active); in [6], 12.1 µM (active). Besides, the Potency in [7] was 6.79 µM (active); in experiment [8] it was 8.55 µM (active); in experiment [18], 3.4 µM (active); in experiment [19], 5.4 µM (active); in experiment [15] it was 1.52 µM (active); in experiment [16] it was 6.05 µM (active). Also, in experiment [17], the Potency was 13.6 µM (active).
For `O=C(CCCCCCC(=O)Nc1ccccc1)NO`, the Potency result in experiment [2] was “inactive”. Moreover, the call in [3] was inactive. For the same compound, the Potency was 2.35 µM (active) in experiment [12]; 1.32 µM (active) in experiment [13]; 7.43 µM (active) in experiment [14]; 1.05 µM (active) in [4]; 0.833 µM (active) in experiment [5]; 1.18 µM (active) in [6]. Moreover, the Potency in experiment [7] is 3.32 µM (active); in experiment [8] it was 1.32 µM (active); in [20], 1.05 µM (active); in [18], 7.43 µM (active); in experiment [9] it was 5.9 µM (active); in experiment [19], 2.35 µM (active). Further, the Potency in experiment [10] was 0.935 µM (active); in [15], 4.18 µM (active); in experiment [16] it was 1.48 µM (active); in experiment [17] it was 3.72 µM (active).
